HepG2 viability: kills HepG2 cells in TGF-b inhibitor counter-screen | HepG2 CAGA-GFP viability, ATP luminescence, 18 h | Potency, µM (series often up to 46.1 µM), for the others: at the top dose activity change, negative = cytotoxicity, actives largely listed as cytotoxic | 410,000 compounds, 0.76% hits
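HepG2 CAGA-GFP cells (1000/well, DMEM with 1% FBS) received compound, then TGF-beta at 500 pg/mL final, and were incubated 18 hours at 37 degrees C. Viability was read by CellTiter-Glo luminescence. Media-only wells were set as complete cell-killing and DMSO as no toxicity.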
HT1080NT lethal: kills 2HG-producing HT-1080-NT fibrosarcoma cells; HT-1080-NT fibrosarcoma viability, CellTiter-Glo ATP luminescence, 48 h; Potency, µM (series often up to 46.1 µM), without a hit: at the top dose activity, negative = less viability, usual class: cytotoxic; 360,000 compounds, 1.6% hits; AID 686970;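 further: NT is the 2HG producing partner of a matched IDH1 knockdown line; 0% = DMSO-treated cells and -100% = media-only wells without cells; nearly all actives have a fitted effect of over 55% in size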
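Luminescent CellTiter-Glo readout after 48 hours of compound exposure at 37 degrees C defined viability of HT-1080-NT cells. Activity was normalized to DMSO wells and cell-free media wells; concentration-response curves were fitted and assigned curve classes.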
HT1080 IDH1KD tx: kills HT-1080 cells with IDH1 knockdown | Potency, µM (titrated, usually from 46.1 µM), for inactives: at the top dose activity, negative = toxicity, usual class: cytotoxic | 360,000 compounds, 2% hits | HT-1080 IDH1 knockdown viability, ATP luminescence, 48 h | AID 686971;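 further: 0% = DMSO wells and -100% = cell-free medium wells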
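Assay cells: HT-1080 with IDH1 knockdown, 750 per well, RPMI/5% FBS. Exposure: 48 h at 37 °C following 2 h pre-incubation. Read: CellTiter-Glo luminescence; fitted concentration-response, curve class assigned.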
DT40 TDP1 CPT: growth inhibition of DT40 Tdp1-/-;hTDP1 cells with camptothecin (screen for TDP1 inhibitors); Potency, µM (series often up to 46.2 µM), for inactives: top-dose activity change, negative = growth inhibition, actives largely listed as inhibitors; 420,000 compounds, 12% hits; chicken DT40 Tdp1-/-;hTDP1 cells + 20 nM CPT, ATP luminescence, 48 h; further: on the % scale 0 is the no-effect control and ±100 the full control effect; nearly all actives have a fitted effect of over 55% in size
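Cell growth measured by CellTiter-Glo luminescence after a minimum 48 h, 37 C compound exposure with 20 nM CPT in Tdp1-knockout DT40 cells stably expressing hTDP1, seeded 400/well; qHTS titration format.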
TGFb SMAD3 inh: TGF-b pathway inhibition; HepG2 CAGA-GFP TGF-b/SMAD3 reporter, GFP fluorescence, 18 h; TGF-beta stimulated, 500 pg/mL final; 410,000 compounds, 1.2% hits; AID 588855; Potency, µM (series often up to 46.1 µM), without a hit: at the highest dose activity, negative = inhibition, actives largely listed as inhibitors; further: on the % scale 0 is the no-effect control and ±100 the full control effect; nearly all actives have a fitted effect of over 65% in size
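First, reporter cells (HEPG2 CAGA-GFP) rested 2 h at 37 degrees C. Next, compounds were pinned in and TGF-beta added to 500 pg/mL final. After 18 h, GFP was imaged per cell and summed per well.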
TDP1 cell noCPT: qHTS for Inhibitors of human tyrosyl-DNA phosphodiesterase 1 (TDP1): qHTS in cells in absence of CPT; DT40 Tdp1-/- hTDP1 cells, no CPT, ATP luminescence, 48 h; Potency, µM (titrated, usually from 46.2 µM), inactives show at the top dose activity change, negative = growth inhibition, hits mostly inhibitors; 420,000 compounds, 15% hits; further: on the % scale 0 is the no-effect control and ±100 the full control effect; nearly all actives have a fitted effect of over 55% in size
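Chicken DT40 Tdp1-/- cells complemented with human TDP1, screened without camptothecin (DMSO vehicle only), 400 cells/well. Compounds pin-transferred, cells incubated at 37 °C for at least 48 hr. Growth read as ATP-dependent luminescence (CellTiter-Glo, 30 min at RT).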
An asterisk follows results filed as active; u = inconclusive; x = no result given. Most compounds without a hit are left out; they make up all but 17% or so of the library. The call rests on the fitted dose curve; in most records, active means well fitted curve in the direction sought with a large enough effect; inconclusive means small, poorly fitted or top-dose-only effect, or another doubt; inactive means no such curve, though single readings can be large; an effect the other way counts as inactive or inconclusive. Potency means the concentration at half of the fitted maximal effect.

SMILES	HepG2 viability	HT1080NT lethal	HT1080 IDH1KD tx	DT40 TDP1 CPT	TGFb SMAD3 inh	TDP1 cell noCPT
COCCN(C(=O)COC(=O)/C=C/c1ccc(C(F)(F)F)cc1)c1c(N)n(Cc2ccccc2)c(=O)[nH]c1=O	-26.7%	-11.0%	-6.8%	20.6µM*	-0.9%	20.6µM*
COc1ccc(CNc2nc3ccccc3n2Cc2ccccc2)cc1OC	-61.7%	0.1%	-26.0%	u	u	18.4µM*
COc1ccc(NC(=O)c2ccco2)cc1NC(=O)c1ccccc1[N+](=O)[O-]	-6.3%	-4.0%	3.0%	-2.1%	-2.1%	8.8%
Fc1ccc(CSc2nc3ccccc3[nH]2)c2ccccc12	-34.7%	u	u	u	u	20.6µM*
CN(C)CCNC(=O)COc1ccc(C23CC4CC(CC(C4)C2)C3)cc1	-88.6%	u	u	25.9µM*	u	20.6µM*
CN(CC(=O)Nc1ccc(OC(F)(F)F)cc1)C(=O)/C=C/c1ccco1	-25.6%	-4.8%	0.0%	u	-2.2%	23.1µM*
CCCN(C(=O)C1CCN(S(=O)(=O)c2c(C)noc2/C=C/c2ccc(C)cc2)CC1)c1ccccc1F	-7.2%	x	x	u	u	23.1µM*
Cc1c(C(=O)NCCC#N)sc(=O)n1Cc1ccc(C(=O)N(C)C)cc1	0.4%	14.8%	12.9%	3.3%	-6.4%	-3.3%
CSc1nc2n(n1)C(c1ccccn1)C1=C(CC(C)(C)CC1=O)N2 (stereo unspecified)	4.2%	4.0%	4.0%	-13.1%	1.3%	-9.8%
NNC(=O)c1cc(-c2ccco2)[nH]n1	-2.3%	-4.1%	0.0%	-17.4%	-2.5%	-13.0%
CCCCNC(=O)C(NC(=O)c1cccc2ccccc12)C(=O)c1ccccc1 (stereo unspecified)	-52.2%	17.8%	-24.3%	u	-17.0%	u
CCC(O)C1CCN(C(=O)c2cc(COc3ccc4ncccc4c3)on2)CC1 (stereo unspecified)	-2.5%	u	-23.7%	4.11µM*	-10.4%	3.66µM*
Cc1nc(CCNC(=O)COc2ccccc2)cs1	-19.1%	26.2%	-2.3%	3.2%	-2.7%	-20.9%
O=C(c1cccc(S(=O)(=O)Nc2ccc(F)cc2)c1)N1CCCC1	-2.2%	-3.3%	-2.8%	-1.6%	4.9%	-12.7%
COc1ccc(-c2nc(SCC(=O)NC3CCCC3)c(-c3ccc(C)cc3)[nH]2)cc1OC	-19.9%	x	x	u	u	u
CCOCCCNC(=O)C1CCN(c2nc3ccc(C)cc3[nH]2)CC1	-10.5%	x	x	0.5%	-2.0%	0.6%
CCOC(=O)C(C(=O)OCC)C1OC(=O)c2cc3c(cc21)C(=O)OC3C(C(=O)OCC)C(=O)OCC (stereo unspecified)	-22.8%	u	u	u	-34.3%	-11.3%
COC(=O)C1=C(N)Oc2cc(N(C)C)ccc2C1c1ccccc1OC (stereo unspecified)	-19.6%	u	4.11µM*	4.61µM*	-23.1%	4.61µM*
O=C(N/N=C/c1ccc(Cl)c([N+](=O)[O-])c1)C1CC1	-21.0%	10.6%	1.3%	-23.8%	-16.2%	-2.3%
COc1ccc(OC)c(CNC(=O)c2ccc(Sc3ccc(C)cc3)c(N)c2)c1	-21.5%	x	x	23.1µM*	u	20.6µM*
CC(=O)N1CCN(c2ccc(NC(=O)c3ccc4c(c3)OCCO4)cc2)CC1	-15.8%	0.0%	-20.0%	-21.4%	5.2%	-17.9%
O=C(Nc1ccccc1)c1nc[nH]c1C(=O)NCCCCNC(=O)c1[nH]cnc1C(=O)Nc1ccccc1	-14.5%	10.7%	4.6%	6.51µM*	-4.8%	11.6µM*

Assay outcomes deposited in PubChem BioAssay by National Center for Advancing Translational Sciences (NCATS).
